# Source: PubChem BioAssay (EPA / NIEHS)
# Active and inactive are the calls of the source. Rule for the calls: active = hit-call score of the fitted dose curve at least 0.9, where 1 is the maximum; inactive = score below 0.9.
# Assays:
# [1] = APR_HepG2_CellCycleArrest_24hr: Apredica 24-hour HepG2 Assay for Cell Cycle Arrest (AID 2282905); conditions: imaging, actives raise or lower the signal;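 note: cell cycle arrest scored as ratio of 2N to 4N nuclear DNA content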
# Procedure, shortened: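 Readout: Hoechst 33342 nuclear DNA content by high-content fluorescent imaging, six images/well, 20x. Human HepG2 liver cells, 24 hr compound exposure, 0.39–200 uM, final DMSO 0.5% v/v. Gain or loss fitted relative to DMSO baseline.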
# [2] = APR_HepG2_NuclearSize_24hr: Apredica 24-hour HepG2 Assay for Nuclear Size (AID 2282907); conditions: high-content imaging, actives raise or lower the signal
# Procedure, shortened: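 Read-out: nuclear diameter from Hoechst 33342 (2 ug/mL) imaging of fixed HepG2 cells, 20x, six fields/well. Compounds ran at 0.39–200 uM for 24 hr, 0.5% DMSO final. Gain or loss was fitted bidirectionally relative to the DMSO baseline.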
# [3] = APR_HepG2_CellLoss_24hr: Apredica 24-hour HepG2 Assay for Cell Loss (AID 2282908); conditions: high-content imaging;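 for AC50: fit in both directions so a hit may be cell loss or gain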
# Procedure, shortened: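 Read-out: Hoechst 33342-stained nuclei counted by automated fluorescence imaging after formaldehyde fixation and Triton permeabilization. Ten concentrations, 0.39 to 200 uM, duplicate wells, 0.5% DMSO final. Gain or loss of signal fitted relative to DMSO baseline.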
# [4] = APR_HepG2_MicrotubuleCSK_24hr: Apredica 24-hour HepG2 Assay for Microtubule CSK Stabilty (AID 2282909); conditions: HepG2 microtubule cytoskeleton imaging, actives raise or lower the signal
# Procedure, shortened: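 Read-out: alpha-tubulin immunofluorescence intensity by automated high-content imaging of fixed HepG2 cells after 24 h compound treatment. Ten concentrations, 0.39 to 200 uM, in duplicate; DMSO 0.5% v/v. Taxol positive control; DMSO-normalized bidirectional curve fitting.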
# [5] = APR_HepG2_MitoticArrest_24hr: Apredica 24-hour HepG2 Assay for Mitotic Arrest (AID 2282910); conditions: high-content imaging, actives raise or lower the signal
# Procedure, shortened: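 High-content imaging of fixed HepG2 cells labeled with Hoechst 33342 and anti-phospho-histone H3, after 24 h treatment. Ten concentrations 0.39 to 200 uM in duplicate, final DMSO 0.5%; changes fitted both directions relative to DMSO.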
# [6] = APR_HepG2_MitoMembPot_24hr: Apredica 24-hour HepG2 Assay for Mitochondrial Membrane Potential (AID 2282911); conditions: imaging, actives raise or lower the signal
# Procedure, shortened: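 Mitochondrial dye uptake (MitoTracker Red CMXRos, 250 nM, 30 min pre-fixation) in HepG2 after 24 hr compound exposure, 0.39–200 uM; ArrayScan images at 20x, activity fitted in both directions relative to DMSO.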
# [7] = APR_HepG2_MitoMass_24hr: Apredica 24-hour HepG2 Assay for Mitochondrial Mass (AID 2282912); conditions: high-content imaging, actives raise or lower the signal
# Procedure, shortened: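 HepG2, 24 hr dosing, 10 concentrations 0.39–200 uM in duplicate, DMSO 0.5% final. MitoTracker Red CMXRos 250 nM, 30 min pre-fix; 3.7% formaldehyde fix. Imaging-based fluorescence intensity; gain/loss fit vs DMSO baseline.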
# [8] = APR_HepG2_p53Act_24hr: Apredica 24-hour HepG2 Assay for p53 Activation (AID 2282913); conditions: high-content imaging, actives raise or lower the signal;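 note: p53 protein immunofluorescence averaged per cell in HepG2 with Hoechst nuclei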
# Procedure, shortened: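 Following 24 hr dosing of HepG2 at 0.39–200 uM, the cells undergo formaldehyde fixation, Triton permeabilization and multiplexed antibody labeling that includes p53 (Cy5). Signal from the imaging is referenced to DMSO solvent controls.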
# [9] = APR_HepG2_CellCycleArrest_72hr: Apredica 72-hour HepG2 Assay for Cell Cycle Arrest (AID 2282914); conditions: high-content imaging, actives raise or lower the signal
# Procedure, shortened: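 Using multiplexed high-content imaging, HepG2 nuclei stained with Hoechst 33342 (2 ug/mL) were analysed for DNA content after fixation and permeabilization. Treatment lasted 72 hr across 0.39–200 uM in duplicate with final DMSO 0.5% v/v; DMSO served as negative control.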
# [10] = APR_HepG2_CellLoss_72hr: Apredica 72-hour HepG2 Assay for Cell Loss (AID 2282915); conditions: high-content imaging
# Procedure, shortened: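 Cell number comes from Hoechst 33342-labelled nuclei, imaged at 20x after 3.7% formaldehyde fixation. Dosing was 0.39–200 uM, ten concentrations in duplicate, 0.5% DMSO final, for 72 h. Bidirectional fit relative to DMSO baseline.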
# [11] = APR_HepG2_P-H2AX_72hr: Apredica 72-hour HepG2 Assay for H2AX Phosphorylation (AID 2282916); conditions: imaging, actives raise or lower the signal;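 note: phospho-histone H2A.x immunostain intensity per cell marking DNA damage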
# Procedure, shortened: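 Readout: phospho-H2A.x immunofluorescence (FITC secondary) plus Hoechst nuclear stain, high-content imaging at 20x, six fields/well. HepG2, 72 hr compound exposure, 0.39–200 uM, final DMSO 0.5% v/v. Gain or loss fitted relative to DMSO baseline.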
# [12] = APR_HepG2_MitoMembPot_72hr: Apredica 72-hour HepG2 Assay for Mitochondrial Membrane Potential (AID 2282917); conditions: imaging, actives raise or lower the signal
# Procedure, shortened: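 Membrane potential read by MitoTracker Red CMXRos (250 nM, 30 min, pre-fixation) fluorescence imaging of HepG2 after 72 hr exposure. Ten concentrations, 0.39–200 uM, duplicate wells, 0.5% DMSO; fitted in both directions against DMSO baseline.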
# [13] = APR_HepG2_MitoticArrest_72hr: Apredica 72-hour HepG2 Assay for Mitotic Arrest (AID 2282918); conditions: high-content imaging, actives raise or lower the signal
# Procedure, shortened: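 Using high-content imaging of fixed HepG2 cells, phospho-histone H3 signal was measured following a 72 hr incubation with ten-point compound dilutions up to 200 uM. DMSO served as the negative control and baseline for bidirectional curve fitting.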
# [14] = APR_HepG2_MicrotubuleCSK_72hr: Apredica 72-hour HepG2 Assay for Microtubule CSK Stabilty (AID 2282919); conditions: HepG2 microtubule cytoskeleton, high-content imaging, actives raise or lower the signal
# Procedure, shortened: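 High-content imaging of alpha-tubulin staining in fixed HepG2 cells after 72 hr treatment with ten concentrations from 0.39 to 200 uM (0.5% DMSO). Fitting was bidirectional against DMSO; taxol served as positive control.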
# [15] = APR_HepG2_P-H2AX_24hr: Apredica 24-hour HepG2 Assay for H2AX Phosphorylation (AID 2282920); conditions: high-content imaging, actives raise or lower the signal
# Procedure, shortened: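 Human HepG2 liver cells, treated 24 hr with test chemicals (0.39–200 uM, final DMSO 0.5% v/v), are fixed and co-stained for phospho-H2A.x and c-Jun with Hoechst. Imaged intensity is fitted in both directions against DMSO controls.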
# [16] = APR_HepG2_StressKinase_72hr: Apredica 72-hour HepG2 Assay for Stress Kinase (AID 2282921); conditions: HepG2 stress kinase (phospho-c-Jun) imaging, actives raise or lower the signal
# Procedure, shortened: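 Phospho-c-Jun immunofluorescence measured by high-content imaging at 20x, six fields per well; bidirectional curve fitting against DMSO as baseline. Dosing: 0.39–200 uM, 72 h, 0.5% DMSO final.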
# [17] = APR_HepG2_StressKinase_24hr: Apredica 24-hour HepG2 Assay for Stress Kinase (AID 2282922); conditions: HepG2 stress kinase (phospho-c-Jun) imaging, actives raise or lower the signal
# Procedure, shortened: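 High-content imaging of phospho-c-Jun immunofluorescence in fixed, permeabilized HepG2 cells after 24 h dosing. Ten concentrations, 0.39 to 200 uM, run in duplicate at 0.5% v/v DMSO; gain or loss of signal versus DMSO.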
# [18] = APR_HepG2_p53Act_72hr: Apredica 72-hour HepG2 Assay for p53 Activation (AID 2282923); conditions: high-content imaging, actives raise or lower the signal;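 note: average cellular p53 protein immunofluorescence intensity in HepG2 cells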
# Procedure, shortened: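 Readout: p53 immunofluorescence quantified by automated high-content imaging at 20x, six fields per well, nuclei located via Hoechst. Dosing ran 72 hr over ten concentrations from 0.39 to 200 uM; bidirectional curve fitting against DMSO baseline.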
# [19] = APR_HepG2_MitoMass_72hr: Apredica 72-hour HepG2 Assay for Mitochondrial Mass (AID 2282924); conditions: high-content imaging, actives raise or lower the signal;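 note: MitoTracker Red CMXRos stain intensity per cell imaged as mitochondrial mass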
# Procedure, shortened: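 Readout is imaged MitoTracker Red (250 nM, 30 min, pre-fixation) signal, fitted bidirectionally against DMSO baseline. Human HepG2 liver cells received compound 0.39–200 uM in duplicate for 72 hr, final DMSO 0.5%.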
# [20] = APR_HepG2_NuclearSize_72hr: Apredica 72-hour HepG2 Assay for Nuclear Size (AID 2282925); conditions: high-content imaging, actives raise or lower the signal
# Procedure, shortened: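 Nuclear size was read by high-content imaging of Hoechst 33342 stain after formaldehyde fixation. Compounds ran 72 h on HepG2 at 0.39 to 200 uM, with final DMSO 0.5% v/v. Curves fitted both directions relative to DMSO control.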
smiles,measurement,setting,value
CCCCCCCC[Si](OCC)(OCC)OCC,outcome,[1],inactive
same,outcome,[2],inactive
same,AC50,[3],118 µM (active)
same,outcome,[4],inactive
same,outcome,[5],inactive
same,AC50,[6],29.8 µM (active)
same,outcome,[7],inactive
same,outcome,[8],inactive
same,AC50,[9],0.03 µM (active)
same,AC50,[10],34 µM (active)
same,AC50,[11],19.8 µM (active)
same,outcome,[12],inactive
same,AC50,[13],115 µM (active)
same,outcome,[14],inactive
same,outcome,[15],inactive
same,AC50,[16],100 µM (active)
same,outcome,[17],inactive
same,AC50,[18],19.8 µM (active)
same,AC50,[19],41.2 µM (active)
same,outcome,[20],inactive
C[C@]12CC[C@@H]3c4ccc(O)cc4CC[C@H]3[C@@H]1CC[C@H]2O,outcome,[1],inactive
same,AC50,[2],105 µM (active)
same,AC50,[3],68.1 µM (active)
same,AC50,[4],100 µM (active)
same,AC50,[5],97.1 µM (active)
same,AC50,[6],16.8 µM (active)
same,outcome,[7],inactive
same,AC50,[8],54.6 µM (active)
same,AC50,[9],173 µM (active)
same,AC50,[10],75.6 µM (active)
same,outcome,[11],inactive
same,outcome,[12],inactive
same,outcome,[13],inactive
same,outcome,[14],inactive
same,AC50,[15],62.4 µM (active)
same,outcome,[16],inactive
same,outcome,[17],inactive
same,outcome,[18],inactive
same,outcome,[19],inactive
same,outcome,[20],inactive
Clc1ccccc1C(c1ccccc1)(c1ccccc1)n1ccnc1,outcome,[1],inactive
same,AC50,[2],72.3 µM (active)
same,AC50,[3],20.3 µM (active)
same,AC50,[4],30.7 µM (active)
same,AC50,[5],31.6 µM (active)
same,outcome,[6],inactive
same,outcome,[7],inactive
same,outcome,[8],inactive
same,AC50,[9],13.8 µM (active)
same,AC50,[10],18.9 µM (active)
same,AC50,[11],25.8 µM (active)
same,outcome,[12],inactive
same,AC50,[13],24.8 µM (active)
same,outcome,[14],inactive
same,AC50,[15],79.4 µM (active)
same,AC50,[16],29.3 µM (active)
same,AC50,[18],29.8 µM (active)
same,outcome,[19],inactive
same,AC50,[20],55.5 µM (active)
Cc1c2ccccc2c(C)c2c1ccc1ccccc12,AC50,[1],44.6 µM (active)
same,AC50,[2],77.3 µM (active)
same,AC50,[3],56.1 µM (active)
same,AC50,[4],74.5 µM (active)
same,AC50,[5],49.3 µM (active)
same,AC50,[6],95.7 µM (active)
same,outcome,[7],inactive
same,AC50,[8],0.069 µM (active)
same,AC50,[9],6.16 µM (active)
same,AC50,[10],40.3 µM (active)
same,AC50,[11],21.5 µM (active)
same,outcome,[12],inactive
same,AC50,[13],35.8 µM (active)
same,AC50,[14],74 µM (active)
same,AC50,[16],6.17 µM (active)
same,AC50,[18],0.355 µM (active)
same,outcome,[19],inactive
same,AC50,[20],54.7 µM (active)
CCCCCCCCN(C)CCCCCCCC,outcome,[1],inactive
same,outcome,[2],inactive
same,outcome,[3],inactive
same,outcome,[4],inactive
same,outcome,[5],inactive
same,outcome,[6],inactive
same,outcome,[7],inactive
same,outcome,[8],inactive
same,outcome,[9],inactive
same,outcome,[10],inactive
same,outcome,[11],inactive
same,outcome,[12],inactive
same,outcome,[13],inactive
same,outcome,[14],inactive
same,outcome,[15],inactive
same,outcome,[16],inactive
same,outcome,[19],inactive
same,outcome,[20],inactive
CCCCOC(=O)CC(CC(=O)OCCCC)(OC(C)=O)C(=O)OCCCC,outcome,[1],inactive
same,outcome,[2],inactive
same,AC50,[3],27.7 µM (active)
same,outcome,[4],inactive
same,outcome,[5],inactive
same,AC50,[6],70.8 µM (active)
same,outcome,[7],inactive
same,AC50,[8],53.9 µM (active)
same,outcome,[9],inactive
same,AC50,[10],42.5 µM (active)
same,AC50,[11],56.2 µM (active)
same,outcome,[12],inactive
same,AC50,[13],42 µM (active)
same,AC50,[14],43.6 µM (active)
same,outcome,[15],inactive
same,AC50,[16],56.4 µM (active)
same,AC50,[18],57.9 µM (active)
same,outcome,[19],inactive
same,outcome,[20],inactive
